# Values joined by “and” are separate entries in the source; they are usually repeats but may differ in a detail not shown here. Equal entries are not always repeated. Active and inactive are the calls of the source.
# Legend:
# Albumin (Bos taurus) = Albumin (Bos taurus) (UniProt P02769); experiment: bovine serum albumin binders on microarray, profiling panel, artefact control for SMM control protein annotation, biochemical, small-molecule microarray, Alexa647 label, 635/667 nm fluorescence (AID 1118); conditions: BSA-A647 binding, fluorescence 635 nm, higher = more signal;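 also: score merges 667 nm emission intensity and signal-to-noise per printed compound spot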
# [1] = small-molecule microarray binders of probe aXIP, primary screen, biochemical, NeuroSMM set, 635/667 nm fluorescence (AID 1119); conditions: higher = more signal, called active from +8 up or from −8 down unless noted;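 also: probe is the protein aXip251-270 applied at 1 µg/mL to compound-printed slides; binding of probe to printed compounds measured as 667 nm fluorescence plus signal to noise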
# [2] = small-molecule binders of probe aNOTCH3, primary screen, biochemical, small-molecule microarray, 635/667 nm fluorescence (AID 1120); conditions: higher = more signal; small-molecule microarray, probe aNOTCH3, fluorescence unless noted;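 also: probe is a biotin-tagged antibody raised against NOTCH3 rather than NOTCH3 protein; score merges spot fluorescence near 667 nm with spot signal to noise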
# [3] = small-molecule binders of probe aNOTCH2, primary screen, biochemical, small-molecule microarray, 635/667 nm fluorescence (AID 1121); conditions: higher = more signal; small-molecule microarray, probe aNOTCH2, fluorescence unless noted;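 also: score merges feature fluorescence read at 667 nm with its signal to noise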
# [4] = target: Carbonic anhydrase 2 (Homo sapiens) (UniProt P00918); experiment: CAII small-molecule binders, profiling panel, biochemical, small-molecule microarray, Alexa647-labelled CAII (AID 1122); conditions: CAII-A647 binding fluorescence, higher = more signal
# [5] = COS7 lysate on small-molecule microarray, probe aHis, 635 nm (AID 1123); conditions: higher = more signal; small-molecule microarray, COS7 cell lysate, probe aHis, fluorescence unless noted;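 also: z-score combines 667nm fluorescence intensity with signal-to-noise per printed compound spot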
# [6] = compound binding in COS7 lysate, probe aLAP1, primary screen, cell lysate, small-molecule microarray (AID 1124); conditions: higher = more signal; small-molecule microarray, COS7 cell lysate, probe aLAP1, fluorescence unless noted;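 also: lysate comes from COS7 cells expressing LAP1 and is applied at 0.3 µg/mL; score merges spot fluorescence near 667 nm with signal-to-noise over triplicate slides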
# Sam68 (KHDRBS1) = experiment: Sam68 small-molecule binders, primary screen, biochemical, small-molecule microarray, 635 nm fluorescence (AID 1125); conditions: small-molecule microarray binding, higher = more signal;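 also: score merges 667 nm channel intensity with signal to noise over triplicate slides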
# [7] = test system: Chordin-like protein 2 (CHRDL2); experiment: CHRDL2 small-molecule binders, primary screen, biochemical, small-molecule microarray, 635 nm fluorescence (AID 1126); conditions: small-molecule microarray binding, fluorescence 635 nm; higher = more signal;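 also: printed compound slides probed with Chrdl2 protein at 4 µg/mL for 1 h at 4 C; score merges 667 nm emission intensity with signal to noise over three replicate slides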
# [8] = target: Concanavalin-A (Canavalia ensiformis) (UniProt P02866); experiment: ConA small-molecule binders, primary screen, artefact control for SMM control protein annotation, biochemical, small-molecule microarray, Alexa647 label, 635 nm (AID 1127); conditions: ConA-A647 binding fluorescence, higher = more signal;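 also: z combines 667 nm emission intensity with signal-to-noise across three replicate slides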
# Chain of Concanavalin-A (Canavalia ensiformis) (P02866 whole entry, looked up): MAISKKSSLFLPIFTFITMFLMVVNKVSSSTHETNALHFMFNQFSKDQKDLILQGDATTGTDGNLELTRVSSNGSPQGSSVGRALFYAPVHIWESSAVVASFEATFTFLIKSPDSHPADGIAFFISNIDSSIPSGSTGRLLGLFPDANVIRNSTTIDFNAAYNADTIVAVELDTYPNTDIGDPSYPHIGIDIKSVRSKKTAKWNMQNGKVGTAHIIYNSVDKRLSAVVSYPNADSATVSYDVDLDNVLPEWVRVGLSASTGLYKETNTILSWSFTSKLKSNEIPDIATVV
# Chain of Albumin (Bos taurus) (P02769 whole entry, looked up): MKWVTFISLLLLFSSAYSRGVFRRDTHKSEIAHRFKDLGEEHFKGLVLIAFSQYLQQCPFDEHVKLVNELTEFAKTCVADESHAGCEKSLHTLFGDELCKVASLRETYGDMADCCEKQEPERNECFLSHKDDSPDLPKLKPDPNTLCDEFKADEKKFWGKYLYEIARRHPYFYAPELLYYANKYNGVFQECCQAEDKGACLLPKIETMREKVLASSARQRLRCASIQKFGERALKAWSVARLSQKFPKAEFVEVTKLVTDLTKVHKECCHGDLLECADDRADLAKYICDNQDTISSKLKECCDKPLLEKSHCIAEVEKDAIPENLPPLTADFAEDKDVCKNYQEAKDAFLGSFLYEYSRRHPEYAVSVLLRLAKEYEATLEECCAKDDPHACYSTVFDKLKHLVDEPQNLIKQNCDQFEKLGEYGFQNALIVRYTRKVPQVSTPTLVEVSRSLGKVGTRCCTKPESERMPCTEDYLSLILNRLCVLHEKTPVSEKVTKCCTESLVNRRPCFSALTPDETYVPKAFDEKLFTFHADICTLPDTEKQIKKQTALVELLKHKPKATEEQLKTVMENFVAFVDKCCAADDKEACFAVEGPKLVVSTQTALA
Compound,composite z-score (Albumin (Bos taurus)),composite Z-score [1],composite z-score [2],composite z-score [3],composite z-score [4],composite z-score [5],composite z-score [6],composite z-score (Sam68 (KHDRBS1)),composite z-score [7],composite z-score [8]
CCCc1cc2c(n1CCO)C(C)C1CN(C(=O)c3ccccc3)C(C)(C(=O)OC)C21 (stereo not given),0.979,0.43 (inactive),1.25,0.424,0.843,3.26,1.09,0.563,-1.23,1.11
CCCC=C(CCC)[C@@H](NP(=O)(c1ccccc1)c1ccccc1)c1ccccc1,0.377,0.655 (inactive),0.0873,-0.053,-0.0222,0.122,-0.264,0.986,-0.141,1.07
COC(=O)C1(C)C=C2C(=C(C)C(=O)C2C)CN1 (stereo not given),0.395,0.727 (inactive),-0.219,0.0145,0.917,2.82,1.46,-0.326,-0.471,-2.16
CCCc1cc2c(n1Cc1cccc(Cl)c1)C(C)C1CN(C(=O)c3ccccc3)C(C)(C(=O)OC)C21 (stereo not given),1.01,-0.244 (inactive),0.0372,0.0293,0.797,2.68,0.719,0.958,-1.94,0.298
C=C(CC1(C(C)NP(=O)(c2ccccc2)c2ccccc2)CC1)c1ccccc1 (stereo not given),0.314,-0.589 (inactive),0.143,0.038,0.596,3.14,0.425,1.18,-0.0819,0.711
COC(=O)NCC=Cc1nc(CCC=CC(=O)O[C@H]2CC3CC(=O)O[C@@H](C=CCC(C)C)C[C@@H]4CC[C@H](C)[C@@H](C[C@@H](OC)C[C@H](C2)O3)O4)co1,-0.27,0.0506 (inactive),-0.095,-0.14,-0.303,-0.263,0.411,-1.03,-0.647,-1.63
CCOC(=O)[C@H]1CC=C2C(=O)Oc3ccc(Br)cc3[C@@H]21,-0.104,0.35 (inactive),-0.245,-0.0896,0.663,1.95,0.328,0.893,-1.24,1.13
O=P(c1ccccc1)(c1ccccc1)N1CC2(CC2)CC(O)(c2ccccc2)C1 (stereo not given),0.498,0.284 (inactive),0.392,0.193,0.835,3.3,1.19,0.584,-0.31,0.462
CCCC[C@@H]1C[C@H]1[C@@H](NP(=O)(c1ccccc1)c1ccccc1)c1ccc(Cl)cc1,0.708,0.198 (inactive),0.092,-0.0684,0.307,0.807,-0.162,-0.331,-0.226,0.302
CCCc1cc2c(n1Cc1ccc(C)cc1)C(C)C1CN(C(=O)c3ccccc3)C(C)(C(=O)OC)C21 (stereo not given),0.864,1.3 (inactive),0.773,1.03,0.803,2.02,1.45,0.52,-0.809,0.453
COc1cc2c(cc1O)C(C)N(C)CC2 (stereo not given),0.122,0.104 (inactive),-0.0967,-0.0877,0.545,0.594,0.209,-1.24,-0.432,0.519
COC(=O)[C@@]1(Cc2ccc(F)cc2)[C@H]2c3cc(C(=O)N(C)C)[nH]c3C[C@H]2CN1C(=O)c1ccccc1,0.659,0.495 [setting not given] (inactive),-0.0414 [setting not given],-0.0763 [setting not given],0.777,0.694 [setting not given],0.18 [setting not given],0.361,-0.268,0.419
COC(=O)[C@@]1(Cc2ccccc2)[C@H]2c3cc(C(=O)N(C)C)n(C)c3C[C@H]2CN1C(=O)c1ccccc1,0.958,-0.183 (inactive),0.165,0.111,0.839,3.26,1.29,-0.299,-0.652,0.396
C[C@H]1O[C@H]2C3=C(C(=O)[C@@H]4O[C@@H]4[C@@H]3O)[C@@H]1[C@@H]1[C@@H](C)OC=C3[C@@H](O)[C@H]4O[C@H]4C(=O)[C@]312,0.664,0.19 (inactive),-0.0947,-0.125,0.26,-0.393,-0.494,-1.77,-0.0769,-1.83
OCc1ccc(C2=CC(c3cccs3)N(Cc3cccc(OC(F)(F)F)c3)CC2)cc1 (stereo not given),0.343,-0.375 (inactive),-0.0596,-0.115,0.197,0.609,-0.368,0.277,0.396,-0.426
C[C@@H]1OC=C2[C@@H](O)[C@H]3O[C@H]3C(=O)[C@]23[C@H]1[C@H]1C2=C([C@@H](O)[C@H]4O[C@H]4C2=O)[C@@H]3O[C@@H]1C,-0.745,0.278 (inactive),-0.063,-0.147,-0.355,-0.934,-0.266,-1.86,0.584,-0.66

Compound,composite z-score (Albumin (Bos taurus)),composite Z-score [1],composite z-score [2],composite z-score [3],composite z-score [4],composite z-score [5],composite z-score [6],composite z-score (Sam68 (KHDRBS1)),composite z-score [7],composite z-score [8]
CN1CCc2nc(CO)c(CO)cc2C1,0.372,0.396 (inactive),0.133,-0.115,0.2,0.121,-0.13,0.132,0.476,-0.446
COC(=O)[C@@]1(Cc2ccccc2)[C@H]2c3cc(C(=O)N(C)C)[nH]c3C[C@H]2CN1C(=O)c1ccccc1,0.772,-0.0667 (inactive),-0.0017,-0.0193,0.896,-0.0769,0.0772,-1.41,-0.219,-0.394
C[C@@H]1Cc2c(cnc3c2CN(C)CC3)CO1,-0.537,0.266 (inactive),-0.0902,-0.111,-0.0903,0.233,-0.268,-0.512,0.975,-1.28
CCc1cc2c(nc1CC)CCN(CCC(C)=NOC)C2,0.802,0.154 (inactive),0.256,-0.0028,0.639,0.45,1.21,0.92,0.639,-0.426
CCOC(=O)[C@H]1CC=C2C(=O)Oc3ccccc3[C@@H]21,0.445,-0.123 (inactive),-0.126,-0.162,0.568,0.468,1.3,-0.491,-0.94,0.122
COC(=O)[C@H]1C(=O)c2ccccc2O[C@@](C(=O)OC)(c2ccccc2)[C@@H]1c1ccccc1,-0.764,0.181 (inactive),-0.27,-0.125,-0.466,-0.583,-0.129,-0.988,-0.0221,-0.0286
CN1CCC(c2ccc(CO)cc2)=CC1c1cccs1 (stereo not given),-0.105,0.204 (inactive),0.956,-0.14,0.737,-0.563,0.179,-1.28,1.35,0.199
COC(=O)[C@H]1[C@H](c2ccccc2)C(=O)[C@]2(O)c3ccccc3O[C@@]12c1ccccc1,0.394,0.311 (inactive),0.0833,-0.199,-0.132,0.0246,-0.0474,0.198,0.263,0.711
CN1CCC(c2ccc(CO)cc2)=CC1C1CC1 (stereo not given),-1.02,-0.557 (inactive),0.0357,-0.192,-0.0046,-0.106,-0.334,-0.172,0.0276,0.28
COC(=O)[C@H]1[C@@H](O)[C@@]2(O)c3c(OC)cc(OC)cc3O[C@@]2(c2ccc(OC)cc2)[C@@H]1c1ccccc1,0.0007,-0.619 (inactive),-0.101,-0.0439,-0.0268,0.309,0.413,0.34,0.671,0.37
C=C(CC1(CNP(=O)(c2ccccc2)c2ccccc2)CC1)c1ccccc1,0.44,-0.0318 (inactive),0.179,0.0312,0.809,1.2,0.399,-0.975,-0.754,-0.139
OCc1ccc(C2=CC(C3CC3)N(Cc3sc4ccccc4c3Cl)CC2)cc1 (stereo not given),-0.0477,0.565 (inactive),-0.0932,-0.133,0.306,0.88,0.434,1.07,0.529,0.948
COc1cc2c(cc1O)C=[N+](C)CC2,0.502,-0.296 (inactive),-0.0377,-0.133,0.329,-0.4,-0.93,-1.67,0.185,-1.48
c1ccc(-c2cc3c(nc2-c2ccccc2)CCNC3)cc1,0.525,-0.369 (inactive),0.103,-0.131,-0.301,-0.323,-0.171,-0.653,0.12,-0.269
CC1N(P(=O)(c2ccccc2)c2ccccc2)CC(O)(c2ccccc2)CC12CC2 (stereo not given),0.728 and 0.608,0.311 (inactive) and 0.617 (inactive),-0.136 and 0.15,0.148 and 0.256,0.596 and 0.631,3.25 and 2.52,0.934 and 0.881,0.723 and -0.577,-0.665 and -0.801,-0.358 and -0.0278
CCCc1cc2c(n1Cc1ccco1)C(C)C1CN(C(=O)c3ccccc3)C(C)(C(=O)OC)C21 (stereo not given),0.953,0.829 (inactive),0.247,0.374,0.744,0.747,0.859,0.878,0.515,0.851

# — PubChem BioAssay
